Data on 36 compounds can be found in PubChem BioAssay (NCATS).

Results filed as inconclusive are left out. Values without a mark were called inactive. Activity calls are given as the source filed them. Calls come from the whole dose curve; as a rule, active = well fitted cell-killing curve with a large enough effect; inconclusive = small, poorly fitted or top-dose-only effect; inactive = no such curve, though single readings can be large or run the other way.
% is set by controls: 0 for no effect and ±100 for the full control effect; potency is the fitted concentration of half-maximal effect.

This test can be described thus: qHTS of pediatric cancer cell lines to identify multiple opportunities for drug repurposing: Primary screen for Rh30 cells (AID 1347107). Note: nearly all actives have a fitted effect of over 75% in size. As to conditions: Rh30 rhabdomyosarcoma viability, CellTiter-Glo luminescence, 48 h; series mostly up to 46 µM; activity change, negative = cytotoxic: at the top concentration. A digest of the protocol:
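Viability after 48 h compound treatment at 37C, 500-1,000 cells/well, read as ATP luminescence with CellTiter-Glo. Primary screens used 11-point (MIPE, 0.78 nM-46 µM) or 8-point (NPC, 0.59 nM-46 µM) final concentrations; follow-up screens used 11-point dilutions.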
(In qHTS, concentration-response curves come from the screen itself.)
As for `COc1cc2c(cc1OC)[C@@H]1Cc3ccc(OC)c(OC)c3CN1CC2`, the “activity change, negative = cytotoxic” value was 2.66%.

Take `CN1CCN(c2ncc(-c3cc(Cl)cc(Cl)c3Cl)c(N)n2)CC1`: the “activity change, negative = cytotoxic” value was 24.2%.

Take `C[C@@H]1[C@H](O)[C@@H](C)C=CC=CC=CC=CC=CC=CC=C[C@H](O[C@@H]2O[C@H](C)[C@H](O)[C@H](N)[C@@H]2O)C[C@@H]2O[C@](O)(C[C@@H](O)C[C@@H](O)[C@H](O)CC[C@@H](O)C[C@@H](O)CC(=O)O[C@H]1C)C[C@H](O)[C@@H]2C(=O)O`: the Potency is 0.418 µM (active). For `CCC[C@H](N[C@@H](C)C(=O)N1[C@@H]2CCCC[C@H]2C[C@H]1C(=O)O)C(=O)OCC`, the “activity change, negative = cytotoxic” value is 11.3%. As to `O=c1[nH]nc(OCCCc2ccc(Cl)cc2)c(NCc2cccnc2)c1Br`, the Potency is 23.5 µM (active).

Take `CNC(=O)[C@H](CC1=CN=C2C=CCC=C12)NC(=O)[C@@H](CC(=O)NO)CC(C)C`: the “activity change, negative = cytotoxic” value is -0.0961%. In the case of `CCC(=O)OCC(=O)[C@@]1(OC(=O)CC)[C@@H](C)C[C@@H]2[C@H]3CCC4=CC(=O)C=C[C@]4(C)[C@@]3(F)[C@@H](O)C[C@@]21C`, the “activity change, negative = cytotoxic” value was -6.99%. Still for that read-out and setting: the same measure for `CC[C@]1(O)C[C@H]2CN(CCC3=c4ccccc4=N[C]3[C@@](C(=O)OC)(c3cc4c(cc3OC)N(C)[C@H]3[C@@](O)(C(N)=O)[C@H](O)[C@]5(CC)C=CCN6CC[C@]43[C@@H]65)C2)C1`: 10.1%.

Regarding `COc1cc(CNC(=O)CCCCC=CC(C)C)ccc1O`, the “activity change, negative = cytotoxic” value is -1.28%. For `CCC(C)SSc1ncc[nH]1` (stereo unspecified), the “activity change, negative = cytotoxic” value is 1.18%. The same measure, in the same setting: to `CCC(c1ccc(O)cc1)C(CC)c1ccc(O)cc1` (stereo unspecified) belongs -5.17%.

For `CC(C)n1c(C=C[C@H](O)C[C@H](O)CC(=O)O)c(-c2ccc(F)cc2)c2ccccc21`, the “activity change, negative = cytotoxic” value was -13%. On the same count and under the same terms, the same measure for `CC1CNc2c(cccc2S(=O)(=O)N[C@@H](CCCN=C(N)N)C(=O)N2CC[C@@H](C)C[C@@H]2C(=O)O)C1` (stereo partly specified): 6.02%; for `C[C@@]1(c2cc(-c3cncnc3)c(F)cc2F)CCSC(N)=N1`: -0.743%; for `CCOC(=O)[C@H](CCc1ccccc1)N[C@@H](C)C(=O)N1CCCC1C(=O)O` (stereo partly specified): 17.6%. On the same count and under the same terms, to `CC1=C(CC(=O)O)c2cc(F)ccc2C1=Cc1ccc(S(C)=O)cc1` (stereo unspecified) belongs -11.7%. Same read-out and setting: the same measure for `CSc1cccc(Nc2ncc3cc(-c4c(Cl)cccc4Cl)c(=O)n(C)c3n2)c1`: -11%.

For the compound `Cc1ccccc1-n1c(Cn2nc(-c3cccc(O)c3)c3c(N)ncnc32)nc2cccc(C)c2c1=O`, the “activity change, negative = cytotoxic” value was -13.5%. The same measure, in the same setting: to `CCC[C@H](Nc1nc(-c2ccc(NC(=O)NCC)c(OC)c2)ncc1C)c1cccnc1` belongs 12.9%; to `Cc1cccc(-c2[nH]c(C(C)(C)C)nc2-c2ccc3c(c2)OCO3)n1`, -13.5%.

In the case of `CCN(CCO)CCCOc1ccc2c(Nc3cc(CC(=O)Nc4cccc(F)c4)[nH]n3)ncnc2c1`, the “activity change, negative = cytotoxic” value was 16.4%.

With `CC[C@H](NC(=O)[C@H](C)NC)C(=O)N1C[C@@H](O)C[C@H]1Cc1c(-c2[nH]c3cc(F)ccc3c2C[C@H]2C[C@H](O)CN2C(=O)[C@H](CC)NC(=O)[C@H](C)NC)[nH]c2cc(F)ccc12`, the “activity change, negative = cytotoxic” value was -4.41%. Same read-out and setting: to `CC1(COc2ccc3c(c2)ncn3-c2ccc3cccc(N4CCC(N)CC4)c3n2)COC1` belongs -23.5%; to `Nc1ccn([C@@H]2O[C@H](CO)[C@@H](O)[C@H]2O)c(=O)n1`, -10.4%. Still for that read-out and setting: to `Cc1ccc2c(c1)C(=O)[C@]1(O)CCN(c3ccccc3)C1=N2` belongs -4.89%; to `COc1cc([C@@H]2c3cc4c(cc3[C@@H](O[C@@H]3O[C@@H]5CO[C@@H](C)O[C@@H]5[C@H](O)[C@@H]3O)[C@H]3COC(=O)[C@H]23)OCO4)cc(OC)c1O`, -25%.

With `COc1cc2ncnc(Nc3cc(Br)c(O)c(Br)c3)c2cc1OC`, the “activity change, negative = cytotoxic” value was 0.778%. The same measure, in the same setting: the same measure for `CON(C)C(=O)N1N=C(c2cc(F)ccc2F)S[C@]1(CCCN)c1ccccc1`: -1.95%; for `C[C@@H]1C[C@H]2[C@@H]3CCC4=CC(=O)C=C[C@]4(C)[C@@]3(F)[C@@H](O)C[C@]2(C)[C@@]1(O)C(=O)CO`: 25.9%. For the compound `C[C@H](c1ccc(F)cc1CCCC(=O)O)N(c1cc(F)ccc1F)S(=O)(=O)c1ccc(Cl)cc1`, the Potency is 14.8 µM (active). In the case of `CN(C(Cc1ccc(OS(=O)(=O)c2cccc3cnccc23)cc1)C(=O)N1CCN(c2ccccc2)CC1)S(=O)(=O)c1cccc2cnccc12` (stereo unspecified), the “activity change, negative = cytotoxic” value is -0.771%.

Take `Cc1ccc(C(=O)N(CCCN)[C@@H](c2nc3cc(Cl)ccc3c(=O)n2Cc2ccccc2)C(C)C)cc1`: the “activity change, negative = cytotoxic” value is 10%.

As to `Cc1csc(-c2nnc(Nc3ccc(Oc4ncccc4-c4ccnc(N)n4)cc3)c3ccccc23)c1`, the “activity change, negative = cytotoxic” value was 10.6%. Same read-out and setting: to `Cc1ccc(C(=O)N(CCCN)[C@@H](c2oc3cc(Cl)ccc3c(=O)c2Cc2ccccc2)C(C)C)cc1` belongs -11.7%; to `COC(=O)Nc1ccc(-c2nc(N3CCOCC3)c3cnn(C4CCN(C(=O)OC)CC4)c3n2)cc1`, -24.8%; to `O=C1Nc2ccc(I)cc2C1=Cc1cc(Br)c(O)c(Br)c1`, 16.3%.
